Our source for the inhibition values is PubChem BioAssay AID1063 (University of Pittsburgh Molecular Library Screening Center, 2008).

About 18,000 (9%) of roughly 200,000 compounds were called active. Only a selection was taken, and actives are over-represented in it overall. Values without a mark were called inactive. Cut-off read from the data, not from the text of the source: active = inhibition above about 50%; inactive = the rest.

The assay is described as follows: Leishmania major promastigote growth inhibition, primary screen (AID 1063).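 Note: promastigotes grown with compound for 44 hours at 28 °C.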 Conditions: Leishmania major promastigotes, resazurin fluorescence viability; at 10 µM; active compounds read high. For orientation: Resazurin is reduced to fluorescent resorufin, in cell work by metabolically active cells.
Regarding `COc1ccc(C(=O)C2CCCN(Cc3cccn3-c3ccccn3)C2)c(C)c1` (configuration not stated), the inhibition was 99.8% (active).
In the case of `Cc1nc2cc(NC(=O)NC3CC3)ccc2n1C`, the inhibition was -6.22%.
As for `N#Cc1c(C(F)(F)F)cc(-c2ccc(Cl)cc2)nc1SCC(=O)O`, the figure is -6.26%.
The result for `COc1ccccc1CSc1nc2ccccc2[nH]1` reads -3.47%.
The result for `CN1CCN(C(=O)N2c3ccccc3CCc3ccccc32)CC1` reads -0.1%; that for `Cc1cc(OCCCN2CCN(Cc3ccccc3)CC2)ccc1[N+](=O)[O-]`, 94.3% (active).
Consider `CC(C(=O)NC1CCCC1)N(c1ccc(Oc2ccccc2)cc1)S(C)(=O)=O` (configuration not stated), for which the inhibition is 29.4%.
Regarding `Cc1cccc(N(CC(O)CN(C)C)S(=O)(=O)c2ccccc2)c1` (configuration not stated), the inhibition is 95.9% (active).
Turning to `CC(=O)C1=C(C)NC2=C(C(=O)CC(C)(C)C2)C1C` (configuration not stated), the inhibition was -3.1%.
The result for `CN1C(=O)/C(=C/C=C2\SCCN2C)OC1=S` reads 12.9%; that for `CCOC(=O)c1cc2c(=O)n3ccccc3nc2n(CC(C)C)c1=NC(=O)c1c(-c2c(F)cccc2Cl)noc1C`, 98.8% (active); that for `N#C/C(=C\c1ccc(-c2cccc([N+](=O)[O-])c2)o1)C(=O)NCCN1CCOCC1`, 17.4%.
The result for `COc1ccc(N2CCN(C(=O)C3CCN(S(=O)(=O)c4ccc(C)cc4)CC3)CC2)cc1` reads 7.36%; that for `Cc1c(C=O)c2ccccc2n1CC(=O)O`, -9.42%.
On to `COc1cccc(CN(C)CC(=O)NCc2ccccc2Cl)c1OC`, for which the inhibition is 2.93%.
The result for `N#Cc1c(NC(=O)C2CC(Cl)=CCC2C(=O)O)sc2c1CCCCC2` (configuration not stated) reads -8.36%.
The result for `CC(=O)c1cccc(NC(=O)[C@@H](NC(N)=O)C(C)C)c1` reads 6.23%; that for `CCN(CC)S(=O)(=O)c1ccc(N2CCCC2)c(NS(=O)(=O)c2cccs2)c1`, -1.33%.
`CC(C)(C)NC(=O)NC(=O)COC(=O)Cc1c(F)cccc1Cl`: the inhibition is 2.42%.
The result for `COc1cccc2sc(NNC(=O)c3nc4ccccc4s3)nc12` reads 48.5%.
With `OC(COc1cccc(OCC(O)CN2CCCC2)c1)CN1CCCC1` (configuration not stated), the inhibition is -2.43%.
The result for `CCN(CCn1cccn1)Cc1nc(-c2ccc(C(=O)OC)cc2)no1` reads 5.81%.
In the case of `CCN(CC)CCNc1ccc(Cl)cc1[N+](=O)[O-]`, the inhibition was 52.1% (active).
On to `Cc1ccc(N2C(=O)SC(N(CC(=O)O)c3ccc(C)cc3)C2=O)cc1` (configuration not stated), for which the inhibition is -0.34%.
As for `CCCn1nc(C(=O)Nc2ccc3nc(C)sc3c2)c2ccccc2c1=O`, the figure is 80.4% (active); as for `O=C(N1CCCC1)C12CC3CC(C1)CC(C(=O)N1CCCC1)(C3)C2`, -2.33%.
As for `O=c1[nH]c(N2CCN(Cc3ccc4c(c3)OCO4)CC2)nc2c1CCCC2`, the figure is 0.88%.
As for `O=C(/C=C\NCC(=O)c1ccccc1)c1ccccc1`, the figure is 2.41%; as for `COc1cc(/C=N/NC(=O)c2cc(C)n(-c3ccc(F)cc3)c2C)cc(OC)c1O`, 3.76%; as for `COc1ccc(N2C(=O)/C(=C\c3ccco3)N=C2SCC(N)=O)cc1Cl`, 51.5% (active).
For `Cn1c(-c2sc3cc(C(F)(F)F)cnc3c2-c2ccccc2)n[nH]c1=S`, the inhibition is 84.1% (active).
As for `CN(C)S(=O)(=O)c1cccc(NC(=O)COC(=O)/C=C/c2cccs2)c1`, the figure is -4.76%; as for `O=C(Nc1cc(Cl)cc(Cl)c1)C(NCCCO)c1ccccc1` (configuration not stated), 10.6%; as for `O=C(NCc1ccccc1)C1=C[C@@H](c2ccc(C(F)(F)F)cc2)C[C@@H](OCc2ccc(CO)cc2)O1`, 87% (active).
Regarding `COc1ccc(CCNC(=O)CCCCn2c(=O)[nH]c3ccccc3c2=O)cc1OC`, the inhibition was 1.29%.
In the case of `COc1ccc(C(=O)NC(Cc2ccc(OC(=O)c3ccc(OC)cc3)cc2)C(=O)O)cc1` (configuration not stated), the inhibition is -3.89%.
The result for `O=C(NNS(=O)(=O)c1ccc(Cl)cc1)C1CCN(Cc2ccccc2)CC1` reads 95.9% (active); that for `CC(=O)Nc1ccc(NC(=O)C(C)n2c3ccccc3c3nc(=O)cc(C)n32)cc1` (configuration not stated), 2.66%; that for `COc1ccc(CCNC(=O)C(=O)NCc2ccccc2C)cc1OC`, -0.59%.
As for `Cc1cc(C(=O)N/N=C/c2cc([N+](=O)[O-])cc(C)c2O)n[nH]1`, the inhibition is 80.3% (active).
The result for `CCN(CC)C(=O)CS(=O)CC(=O)Nc1cc(OCCOC)c(Cl)cc1Cl` (configuration not stated) reads 1.34%.
For `Cc1[nH]c2ccccc2c1C(=O)COC(=O)C(C)C`, the inhibition is -4.11%.
The result for `OCCC1CN(Cc2ccccc2-c2ccco2)CCN1Cc1ccsc1` (configuration not stated) reads 9.42%.
In the case of `CCC(C)(C)NC(=O)CN(Cc1cccs1)C(=O)CNS(=O)(=O)c1ccc(F)cc1`, the inhibition is -4.43%.
The result for `CCN(C(=O)COC(=O)c1cc(S(=O)(=O)N2CCc3ccccc32)ccc1OC)C1CCS(=O)(=O)C1` (configuration not stated) reads -4.24%; that for `CCOC(=O)c1ccc(NC(=S)Nc2cc(C)cc(C)n2)cc1`, 5.79%; that for `COC(=O)c1ccc(NC(=O)c2cc(Cl)ccc2OC)cc1`, -3.49%.
As for `Nc1nc(SCC(=O)NNc2c(Cl)cc(Cl)cc2Cl)n[nH]1`, the figure is -7.01%; as for `O=C(COC(=O)c1c2c(nc3ccccc13)/C(=C\c1cccs1)CCC2)Nc1ccccc1Cl`, 27.8%; as for `CC(=O)c1ccc(S(=O)(=O)Nc2ccc(C(=O)NCC(c3ccccc3)N(C)C)cc2)cc1` (configuration not stated), 0.26%.
As for `COCCn1c(C)cc(C2=NNC(=Nc3ccc(F)cc3)SC2)c1C`, the figure is -1.36%; as for `O=C(N/C(=C\c1ccc(F)cc1)C(=O)N1CCCCCC1)c1ccccc1`, -5.92%; as for `Cc1ccsc1/C=N/n1c(=S)[nH]nc(C)c1=O`, 99% (active).
`Cc1ccccc1NC(=O)c1ccccc1`: the inhibition is -0.75%.
`CC(=O)Nc1ccc(NC(=S)NC(=O)/C=C/c2ccccc2)cc1`: the inhibition was -1.29%.
The result for `CCN(CC)CCNS(=O)(=O)c1ccc(/C=C/C(=O)O)cc1` reads -2.33%; that for `CC(Sc1nc2cc(Cl)ccc2s1)C(=O)Nc1ccc2c(c1)OCO2` (configuration not stated), 3.45%.
As for `Cc1cccc(N2CCN(c3ccc(C(N)=O)cc3[N+](=O)[O-])CC2)c1C`, the figure is 2.25%.
With `O=C(NCc1ccncc1)C(=O)NCc1ccco1`, the inhibition is -7.02%.
The result for `CC(=O)Nc1ccc(Nc2c([N+](=O)[O-])cc(S(C)(=O)=O)cc2[N+](=O)[O-])cc1` reads 10.8%; that for `C/C(CC1CC(C)(C)OC1=O)=N/Nc1nc(-c2ccccc2)cs1` (configuration not stated), 55.5% (active).
As for `COc1ccccc1C(=O)Nc1ccc(NC(=O)c2ccco2)c(C)c1`, the figure is 3.48%; as for `O=C(Nc1cccc(NC(=O)c2ccco2)c1)c1cnccn1`, 20.6%.
As for `CC(C)C1Nc2c(C(=O)O)cccc2C(Nc2ccccc2C(=O)O)C1(C)C` (configuration not stated), the figure is 0.14%; as for `Cn1cnnc1Sc1ccc(S(C)(=O)=O)cc1[N+](=O)[O-]`, -6.44%; as for `COc1ccc2c(c1OC)C(=O)OC2Nc1nc(-c2ccccc2)cs1` (configuration not stated), 99.8% (active).
As for `CC1CCN(S(=O)(=O)c2ccc(S(=O)(=O)NCc3cccnc3)cc2)CC1`, the inhibition was -2.4%.
Consider `S=C(NCCc1ccccc1)N1CCn2cccc2C1c1ccncc1` (configuration not stated), for which the inhibition is 81.9% (active).
As for `Cc1ccc(/C([O-])=C(/C(=S)NCc2ccco2)[n+]2ccccc2)cc1[N+](=O)[O-]`, the figure is -2.58%; as for `O=C1N=C(N2CCCC2)S/C1=C\c1cccc(Br)c1`, 96.6% (active); as for `CCCc1cc(=O)[nH]c(SCC(=O)c2cc(C)n(CCC)c2C)n1`, 11.3%.
The result for `COCC1CCCN(Cc2cn[nH]c2-c2cc3ccccc3o2)C1` (configuration not stated) reads 11.4%; that for `CCOc1cc(/C=N/NC(=O)c2ccc(CSc3nncn3C)cc2)ccc1OCC(=O)N1CCOCC1`, -1.61%; that for `COc1ccc(CCNC(=O)CSc2nc3[nH]ncc3c(=O)n2-c2cccc(C(F)(F)F)c2)cc1OC`, -7.3%.
The result for `CN(CCN1CCOCC1)Cc1nc(-c2ccc3c(c2)OCO3)no1` reads 39.3%; that for `Fc1ccccc1N=C1Nc2cccc3cccc1c23`, 8.76%.
Turning to `CCCN(CCC)c1ccc(C(O)c2nnc(-c3ccccc3)o2)cc1` (configuration not stated), the inhibition was 13.2%.
The result for `CN(c1ccccc1)S(=O)(=O)c1ccc(Cl)c(C(=O)NCCc2c[nH]c3ccccc23)c1` reads 95.2% (active).
The result for `CCCCN(C)CCNC(=O)CSCc1ccc(C)cc1` reads 35.7%; that for `CC(=C1C(=O)c2ccccc2C1=O)N1CCN(c2ccccn2)CC1`, -2.16%; that for `COc1ccccc1N1CCN(/N=C\C(Br)=C\c2ccccc2)CC1`, -5.39%.
On to `Cc1c(Cl)cccc1NC(=O)CSc1ccc(-c2cccnc2)nn1`, for which the inhibition was 10.9%.
`CC(NC(=O)C(=O)N/N=C/c1ccc(Cl)cc1)c1ccccc1` (configuration not stated): the inhibition was 5.89%.
As for `Cc1ccc(/C=N/NC(=O)C2=NNC(c3ccccc3)(c3ccccc3)C2)c(O)c1`, the inhibition is 100% (active).
The result for `CCOc1cccc(SCc2noc(C(=O)NC(C)C)c2C(=O)O)c1` reads -11.1%; that for `CC(=O)c1c(-c2ccccc2)c2ccccc2[nH]c1=O`, -2.95%; that for `O=C1NC2(CCCCCC2)C(=O)N1CCS(=O)(=O)Oc1ccccc1`, -10.5%.
As for `OCCNc1nc2ccccc2n1-c1ncnc2sc3c(c12)CCC3`, the figure is 60.8% (active).
The result for `O=c1[nH]n(-c2ccc([N+](=O)[O-])cc2)c(=O)c2ccccc12` reads -3.65%; that for `CC(=O)Nc1ccc(Sc2ccccc2C(=O)N2CCCC2)cn1`, -4.22%; that for `O=C(Nc1cccc(O)c1)c1ccc(C(=O)c2ccccc2)o1`, 26.7%.
For the compound `CCN(Cc1ccccc1)S(=O)(=O)c1cc(C(=O)O)ccc1OC`, the inhibition was -8.56%.
As for `O=C(COC(=O)/C=C/c1nc2ccccc2s1)Nc1ccccc1Oc1ccccc1`, the figure is 51.7% (active); as for `CCC(=O)N1c2ccccc2NC2=C(C(=O)CCC2)C1c1ccco1` (configuration not stated), 3.39%.
The result for `S=c1[nH]nc2c3c4c(sc3ncn12)CCCC4` reads 72.6% (active); that for `Cc1ccc(NC(=O)Nc2cccc(C(F)(F)F)c2)nc1`, 11%.
As for `CCOc1ccccc1C(=O)NCc1ccco1`, the figure is -8.32%.

The inhibition is the change of the read-out against control, counted positive when it falls.
